About 83,000 compounds went through this panel and 20% of them were active in at least one assay; those are over-represented in the sample as a whole.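 96-well plates, one dose, 48 hours. Percent growth reported; active if below 10.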 A number with no mark means an inactive call. Activity calls are given as the source filed them.
Experiments:
Assay in all cases: NCI-60 one-dose screen, 48 h (100 = growth as untreated, 0 = no growth, -100 = all killed)
Conditions in all cases: 10 µM unless noted
[1] = tested on: HCT-15 colon
[2] = tested on: HT29 colon
[3] = tested on: SNB-75 CNS
[4] = tested on: SNB-19 CNS
[5] = tested on: U251 CNS
[6] = tested on: PC-3 prostate
[7] = tested on: SK-MEL-5 melanoma
[8] = tested on: LOX IMVI melanoma
[9] = tested on: SK-MEL-28 melanoma

Compound	growth [1]	growth [2]	growth [3]	growth [4]	growth [5]	growth [6]	growth [7]	growth [8]	growth [9]
COc1cc(-c2cc3ncccc3c3nc(OCCN(C)C)c4cccnc4c23)cc(OC)c1OC	23.1%	9.99% (active)	-36.8% (active)	15%	11.8%	16.2%	-7.91% (active)	-43.5% (active)	31.6%
Cn1cc(-c2csc(-c3cn(CCCN4CCCCC4)c4ccccc34)n2)c2cccnc21	-78.2% (active)	-87.7% (active)	49.3%	-65.6% (active)	-90.5% (active)	-55.7% (active)	-98.5% (active)	-71.9% (active)	-82.6% (active)
O=P(O)(c1ccccc1)c1ccccc1I	111%	80%	84%	103%	89.3%	82.1%	96.8%	93.8%	108%
Cc1cc(N(CCNc2ccnc3cc(Cl)ccc23)Cc2ccco2)nc(Cl)n1	1.35% (active)	-33.4% (active)	-88.7% (active)	15.4%	-66.5% (active)	-54.4% (active)	-63.4% (active)	-64.8% (active)	-33.4% (active)
CCCCC[C@H]1CC=C2C(=O)C=C[C@@H]2CC=CCCCC(=O)O[C@@H](CCCCC)CC=C2C(=O)C=C[C@@H]2CC=CCCCC(=O)O[C@@H](CCCCC)CC=C2C(=O)C=C[C@@H]2CC=CCCCC(=O)O1	7.88% [8.75 µM] (active)	-12.4% [8.75 µM] (active)	48.7% [8.75 µM]	9.32% [8.75 µM] (active)	-49.4% [8.75 µM] (active)	-15.7% [8.75 µM] (active)	-76.7% [8.75 µM] (active)	-87.5% [8.75 µM] (active)	-48.7% [8.75 µM] (active)
O=C(N/N=C/c1ccccc1SSc1ccccc1/C=N/NC(=O)c1ccccc1)c1ccccc1	21.6%	43.3%	65.8%	44.8%	34.1%	40.2%	22.5%	11.1%	39.6%
CCN(CC)CCCCCCNc1ccnc2cc(Cl)ccc12	92.6%	27%	87%	113%	85.3%	87%	80.8%	78%	106%
Cc1cc(N(CCCNc2ccnc3cc(Cl)ccc23)Cc2ccco2)nc(N2CCOCC2)n1	54.9%	34.9%	73.5%	78.1%	84%	62.2%	54.5%	66%	77.6%
O=C1CCN2C(=O)Nc3ccccc3C2C1 (stereo not given)	99%	104%	83.4%	92%	104%	95.2%	103%	106%	
O=C1CNCCN1	100%	100%	92.6%	104%	104%	96.5%	101%	98.5%	105%
CCC(CC)C(=O)OC(C)COc1ccc(C(C)(C)C)cc1 (stereo not given)	109%	71.7%	94.8%	103%	90.1%	73.2%	98.7%	106%	101%
C#CCC(C)(O)/C=C/C1=C(C)CCCC1(C)C (stereo not given)	107%	86.2%	87%	95.8%	86.1%	77.6%	98.4%	96.4%	101%
CN(C)c1ccc(N=C2C=CC(=O)C=C2)cc1	97.7%	97.1%	77.6%	83.6%	76.5%	64.4%	87.2%	80.6%	97.4%
COc1cnc2c(c1)C(=O)c1c-2n(CCCNC2=NCCS2)c(=O)c2cc([N+](=O)[O-])ccc12	-60.8% (active)	-42.4% (active)	23.7%	27.2%	-83.9% (active)	-48.1% (active)	-41% (active)	-91.3% (active)	-35.9% (active)
CC(=O)OCCCCCCn1c2ccccc2c2c3c(c4c5ccccc5n(C)c4c21)C(=O)N(O)C3=O	69.5%	23.7%	101%	77.5%	58.4%	52.9%	41.7%	5.8% (active)	
Cc1cccc(C)c1NCc1nc(-c2ccccc2)n[nH]1	101%	103%	89.7%	94.7%	101%	100%	102%	97.9%	96.8%
O=C1c2ccccc2NC(c2cn(-c3ccccc3)nc2-c2cccs2)N1Cc1ccccc1 (stereo not given)	77.7%	75%	87.7%	95.4%	86.9%	64.8%	80.9%	62.1%	97.3%
CN(C)c1ccc(C(=O)c2ccc(N(C)C)c(N)c2)cc1N	26%	9.95% (active)	-11.3% (active)	45.3%	34.4%	49.3%	3.25% (active)	53.9%	61.9%
O=C(NO)c1ccc(Cn2c(=O)n(CCc3ccc(O)cc3)c(=O)c3ccccc32)cc1	96.5%	92.2%	47.8%	44.1%	8.31% (active)	38.7%	42.1%	22.4%	17.5%
C[Si](C)(C)Cc1ccccc1	110%	114%	87.8%	116%	114%	105%	108%	102%	128%
N#Cc1cnc2cc(OC[C@@H](O)CO)c(NC(=O)CC3CSSC3)cc2c1Nc1ccc(OCc2cccc(F)c2)c(Cl)c1	22%	-81.6% (active)	-88% (active)	-66% (active)	-70.2% (active)	-82.3% (active)	-97% (active)	-84.2% (active)	-71.9% (active)
Fc1ccc(Nc2nnc(-c3ccc(Cl)cc3)o2)cc1	98.4%	94.7%	102%	101%	92.1%	86.7%	99.8%	108%	106%
CC/C=C\C[C@H]1CC=C2C(=O)C=C[C@@H]2CC=CCCCC(=O)O[C@@H](CCCCC)CC=C2C(=O)C=C[C@@H]2CC=CCCCC(=O)O[C@@H](CCCCC)CC=C2C(=O)C=C[C@@H]2CC=CCCCC(=O)O[C@@H](CCCCC)CC=C2C(=O)C=C[C@@H]2CC=CCCCC(=O)O1	47.1% [7.9 µM]	2.5% [7.9 µM] (active)	65.2% [7.9 µM]	25.7% [7.9 µM]	-45.8% [7.9 µM] (active)	13.5% [7.9 µM]	17.9% [7.9 µM]	-75.8% [7.9 µM] (active)	11.9% [7.9 µM]
Cc1ccc(-c2nn(Cc3cn(-c4cc(C)nc5ccccc45)nn3)c3ncnc(N)c23)cc1	57%	49.8%	15.5%	53.2%	71.8%	49%	40.7%	52.4%	68.7%
COc1cc(/C=C2\C(=O)N(CC(O)COc3cc(O)c4c(=O)cc(-c5ccccc5)oc4c3)c3ccccc32)cc(OC)c1O (stereo not given)	59.1%	88.2%	81.1%	92.2%	91.6%	61.1%	50%	80.2%	92%
COc1ccc2c(c1)c(-c1nc(-c3c[nH]c4ncccc34)cs1)cn2CCCN1CCCCC1	-5.93% (active)	-51.8% (active)	46.9%	43.9%	-17.7% (active)	28.5%	-87.6% (active)	-75.6% (active)	-74.9% (active)
Nc1ncnc2nc(Br)[nH]c12	108%	102%	87.2%	101%	89.4%	78.3%	100%	93.7%	114%
COC(=O)[C@]12CC[C@@H](C)[C@H](C)[C@@H]1C1=CC[C@@H]3[C@@]4(C)C[C@@H](OC(C)=O)[C@H](OC(C)=O)[C@@](C)(COC(C)=O)[C@@H]4[C@H](O)C[C@@]3(C)[C@]1(C)CC2	7.64% (active)	2.23% (active)	34.6%	24.2%	7.43% (active)	4.25% (active)	-71.5% (active)	2.68% (active)	38.6%
